The values below come from PubChem BioAssay (EPA / NIEHS).

SMILES strings stand for the structures. Active and inactive are the calls of the source. How the source made its calls: active means hit-call score of the fitted dose curve at least 0.9, where 1 is the maximum; inactive means score below 0.9.

Experiment [1] is described as follows: ATG_M_61_CIS: Attagene CIS-FACTORIAL HepG2 Assay for M61 Transcription Factor (Internal Marker) (AID 2282937). To be noted: HepG2 Attagene CIS-FACTORIAL M61 internal marker reporter; actives raise or lower the signal. The essentials:
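Background-control endpoint: HepG2 cells with cis-regulated reporter constructs, 24 h exposure, reporter mRNA detected via fluorescent primer extension and capillary electrophoresis; values from bidirectional fitting with DMSO baseline.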

Experiment [2] can be described thus: ATG_EGR_CIS: Attagene CIS-FACTORIAL HepG2 Assay for human Early Growth Response 1 (EGR1) (AID 2282938). The following applies: HepG2 Attagene CIS-FACTORIAL EGR reporter mRNA; actives raise or lower the signal. Summed up:
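Endpoint derived by bidirectional fitting versus DMSO vehicle. Method: cis-promoter reporter units transfected into HepG2, 24 h dosing, RNA isolation, RT-PCR with 6-FAM primer extension and HpaI digestion, then capillary electrophoresis fluorescence detection.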

A short description of experiment [3]: ATG_M_19_CIS: Attagene CIS-FACTORIAL HepG2 Assay for M19 Transcription Factor (Internal Marker) (AID 2282939). The following applies: HepG2 Attagene CIS-FACTORIAL M19 internal marker reporter; actives raise or lower the signal. Summed up:
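In this multiplexed cell assay, transiently transfected HepG2 reporter units report endogenous transcription-factor activity; after 24 hours of treatment, labelled reporter cDNA fragments are quantified by capillary electrophoresis and fitted bidirectionally against DMSO.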

Experiment [4] can be described thus: ATG_ERE_CIS: Attagene CIS-FACTORIAL HepG2 Assay for Estrogen Response Element (ERE) (AID 2282940). The following applies: HepG2 ERE cis-reporter, Attagene RNA transcript; actives raise or lower the signal. Summed up: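 Measuring endogenous transcription factor output, the assay doses transfected HepG2 cells for 24 hours and quantifies reporter transcripts by fluorescent RT-PCR and capillary electrophoresis, with DMSO as baseline.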

Experiment [5] can be described thus: ATG_Ets_CIS: Attagene CIS-FACTORIAL HepG2 Assay for human Erythroblast Transformation Specific (ETS) (AID 2282941). The following applies: HepG2 ETS cis-reporter transcription, actives raise or lower the signal. The essentials:
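Bidirectional fit versus DMSO of reporter mRNA signal, detected by RT-PCR and capillary electrophoresis in HepG2 cells transiently transfected with cis-element reporters and dosed 24 h.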

The target in experiment [6] is Hepatocyte nuclear factor 3-beta (Homo sapiens) (UniProt Q9Y261). Nature of the experiment: ATG_FoxA2_CIS: Attagene CIS-FACTORIAL HepG2 Assay for human Forkhead box A2 (FOXA2) (AID 2282942). To be noted: HepG2 cis-reporter transcription factor activity, 24 h; actives raise or lower the signal. Summed up:
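Measured: reporter mRNA induction or loss in HepG2 transiently carrying multiple cis-regulated reporter units, 24 h after dosing. Quantified by RT-PCR plus capillary electrophoresis, normalised to DMSO.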

Experiment [7] in a line: ATG_FoxO_CIS: Attagene CIS-FACTORIAL HepG2 Assay for human Forkhead box O (FoxO) (AID 2282943). The following applies: HepG2 Attagene cis-reporter, FoxO element, mRNA; actives raise or lower the signal. Summed up:
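HepG2 cells transiently transfected with cis-element-driven reporter units report endogenous FoxO activity. After 24 h chemical exposure, reporter mRNA quantified by RT-PCR, fluorescent labeling, HpaI digestion and capillary electrophoresis; bidirectional fit versus DMSO.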

Experiment [8] is described as follows: ATG_GLI_CIS: Attagene CIS-FACTORIAL HepG2 Assay for human Zinc Finger Protein GLI1 (AID 2282945). The following applies: HepG2, Attagene cis-factorial reporter mRNA, GLI element; actives raise or lower the signal. The essentials: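 Transiently transfected HepG2 cells report endogenous transcription factor activity via cis-element-driven reporter units. After 24 h compound exposure, reporter mRNA was measured by RT-PCR with capillary electrophoresis; bidirectional fitting against DMSO baseline.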

Experiment [9] concerns the target Bile acid receptor (Homo sapiens) (UniProt Q96RI1). Nature of the experiment: ATG_IR1_CIS: Attagene CIS-FACTORIAL HepG2 Assay for human Nuclear Receptor Subfamily 1 Group H Member 4 (NR1H4), IR1 submotif (AID 2282946). To be noted: IR1 reporter transcription, actives raise or lower the signal. Summed up:
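Fluorescence of capillary-separated, HpaI-digested RT-PCR reporter products gave IR1-element mRNA induction in HepG2 cells 24 h after dosing. Endogenous transcription factors drove the cis-regulated reporters; activity was fitted bidirectionally against DMSO.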

The nature of experiment [10]: ATG_GRE_CIS: Attagene CIS-FACTORIAL HepG2 Assay for human Glucocorticoid Response Elements (GRE) (AID 2282947). The following applies: HepG2 GRE cis-reporter, Attagene multiplex mRNA; actives raise or lower the signal. The essentials:
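Fluorescence intensity of reporter-specific cDNA fragments, separated by capillary electrophoresis, provides the signal. Constructs carry cis-regulating promoters in transiently transfected HepG2 liver cells; 24 h incubation; fitting is bidirectional against DMSO.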

Experiment [11] in a line: ATG_ISRE_CIS: Attagene CIS-FACTORIAL HepG2 Assay for human Interferon Regulatory Factor 1 (IRF1) binding to an Interferon-Stimulated Response Element (ISRE) (AID 2282948). To be noted: HepG2 ISRE cis-reporter (Attagene), mRNA transcription readout; actives raise or lower the signal. The essentials:
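Uses HepG2 liver cells transfected with cis-regulated reporters and measures mRNA 24 h post-dosing through RT-PCR, primer-extension labelling and capillary electrophoresis, with DMSO as negative control.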

Experiment [12] is described as follows: ATG_M_32_CIS: Attagene CIS-FACTORIAL HepG2 Assay for M32 Transcription Factor (Internal Marker) (AID 2282949).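 Further: background control marker of the multiplexed CIS panel rather than a real target.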 The following applies: HepG2 Attagene cis-factorial M32 reporter, mRNA; actives raise or lower the signal. Summed up:
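HepG2 transfectants (cis-regulated reporter transcription units) dosed 24 h. Reporter mRNA by RT-PCR plus CE, analysed as gain or loss relative to DMSO.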

Experiment [13] can be described thus: ATG_M_06_CIS: Attagene CIS-FACTORIAL HepG2 Assay for M06 Transcription Factor (Internal Marker) (AID 2282950). The following applies: HepG2 Attagene CIS-FACTORIAL M06 internal marker reporter; actives raise or lower the signal. Summed up: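 One of many multiplexed endpoints: HepG2 reporter mRNA after 24 h dosing, detected by RT-PCR and capillary electrophoresis fluorescence; gain or loss of signal analysed against DMSO.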

Experiment [14] addresses Hypoxia-inducible factor 1-alpha (Homo sapiens) (UniProt Q16665). Nature of the experiment: ATG_HIF1a_CIS: Attagene CIS-FACTORIAL HepG2 Assay for human Hypoxia Inducible Factor 1 (HIF1A) (AID 2282951). To be noted: HepG2 Attagene cis-factorial HIF1a reporter transcription; actives raise or lower the signal. The essentials:
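Dosed 24 h, transfected HepG2 cells yielded total RNA whose reporter transcripts were RT-PCR-amplified and sized by capillary electrophoresis using fluorescent labelling; DMSO defined baseline, with gain and loss of signal both fitted.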

For experiment [15], the target named is Hepatocyte nuclear factor 6 (Homo sapiens) (UniProt Q9UBC0). Description: ATG_HNF6_CIS: Attagene CIS-FACTORIAL HepG2 Assay for human Hepatocyte Nuclear Factor 6 (HNF6) (AID 2282952). To be noted: HepG2 Attagene cis-factorial HNF6 reporter transcription; actives raise or lower the signal. The essentials:
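First, HepG2 cells were transfected with the multiplexed cis reporter library and dosed with chemical for 24 h. Next, RNA was reverse-transcribed, PCR-amplified and fluorescently labelled. Finally, HpaI-digested fragments were read by capillary electrophoresis.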

The target of experiment [16] is Heat shock factor protein 1 (Homo sapiens) (UniProt Q00613). Nature of the experiment: ATG_HSE_CIS: Attagene CIS-FACTORIAL HepG2 Assay for human Heat Shock Transcription Factor 1 (HSE) (AID 2282953). The following applies: HepG2 HSE cis-reporter, Attagene RNA transcription; actives raise or lower the signal. The essentials:
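Using HepG2 with transfected cis-driven reporter constructs, compound effects on endogenous factor activity are scored as reporter mRNA change at 24 h. Detection: RT-PCR, HpaI digestion, capillary electrophoresis; bidirectional fitting to DMSO.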

Experiment [17] is described as follows: ATG_MRE_CIS: Attagene CIS-FACTORIAL HepG2 Assay for human Metal Responsive Element (MRE) (AID 2282954). The following applies: HepG2 MRE cis-reporter transcription, Attagene multiplex; actives raise or lower the signal. The essentials: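 Measured here is mRNA induction from an MRE cis-element reporter in HepG2 after 24 h, quantified by fluorescence of labelled RT-PCR products on capillary electrophoresis; gain- and loss-of-signal fits use DMSO as baseline.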

Experiment [18] is described as follows: ATG_GATA_CIS: Attagene CIS-FACTORIAL HepG2 Assay for human GATA Binding Protein (AID 2282944). To be noted: HepG2 GATA cis-element reporter, Attagene multiplex mRNA; actives raise or lower the signal. The essentials: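 Measures endogenous transcription factor-driven reporter mRNA in HepG2 cells transiently carrying cis-regulated constructs. 24 h dosing; RNA via oligo(dT) reverse transcription, PCR, HpaI digestion, capillary electrophoresis; fitted relative to DMSO.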

A short description of experiment [19]: ATG_PBREM_CIS: Attagene CIS-FACTORIAL HepG2 Assay for human Phenobarbital-responsive Enhancer Module (PBREM) (AID 2282955). The following applies: HepG2 PBREM cis-reporter, Attagene multiplexed transcription; actives raise or lower the signal. The essentials:
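Transfected liver-derived HepG2 cells exposed 24 h; PBREM reporter transcript quantified via RT-PCR and capillary electrophoresis, with activity in either direction referenced to DMSO.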

Bile acid receptor (Homo sapiens), sequence (Q96RI1 whole entry, looked up): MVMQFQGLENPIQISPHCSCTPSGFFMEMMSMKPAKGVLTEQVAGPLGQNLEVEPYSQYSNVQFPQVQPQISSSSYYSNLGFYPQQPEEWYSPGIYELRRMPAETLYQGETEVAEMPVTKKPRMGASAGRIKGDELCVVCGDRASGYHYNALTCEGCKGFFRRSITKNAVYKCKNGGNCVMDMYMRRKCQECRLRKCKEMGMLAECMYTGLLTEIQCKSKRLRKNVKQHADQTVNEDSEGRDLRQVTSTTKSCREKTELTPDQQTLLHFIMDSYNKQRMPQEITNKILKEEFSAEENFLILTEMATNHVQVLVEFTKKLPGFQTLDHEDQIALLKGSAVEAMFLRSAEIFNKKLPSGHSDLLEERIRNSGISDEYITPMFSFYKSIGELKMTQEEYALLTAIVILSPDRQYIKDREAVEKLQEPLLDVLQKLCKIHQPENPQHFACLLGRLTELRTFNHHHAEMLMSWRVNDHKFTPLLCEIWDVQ
Hypoxia-inducible factor 1-alpha (Homo sapiens), sequence (Q16665 whole entry, looked up): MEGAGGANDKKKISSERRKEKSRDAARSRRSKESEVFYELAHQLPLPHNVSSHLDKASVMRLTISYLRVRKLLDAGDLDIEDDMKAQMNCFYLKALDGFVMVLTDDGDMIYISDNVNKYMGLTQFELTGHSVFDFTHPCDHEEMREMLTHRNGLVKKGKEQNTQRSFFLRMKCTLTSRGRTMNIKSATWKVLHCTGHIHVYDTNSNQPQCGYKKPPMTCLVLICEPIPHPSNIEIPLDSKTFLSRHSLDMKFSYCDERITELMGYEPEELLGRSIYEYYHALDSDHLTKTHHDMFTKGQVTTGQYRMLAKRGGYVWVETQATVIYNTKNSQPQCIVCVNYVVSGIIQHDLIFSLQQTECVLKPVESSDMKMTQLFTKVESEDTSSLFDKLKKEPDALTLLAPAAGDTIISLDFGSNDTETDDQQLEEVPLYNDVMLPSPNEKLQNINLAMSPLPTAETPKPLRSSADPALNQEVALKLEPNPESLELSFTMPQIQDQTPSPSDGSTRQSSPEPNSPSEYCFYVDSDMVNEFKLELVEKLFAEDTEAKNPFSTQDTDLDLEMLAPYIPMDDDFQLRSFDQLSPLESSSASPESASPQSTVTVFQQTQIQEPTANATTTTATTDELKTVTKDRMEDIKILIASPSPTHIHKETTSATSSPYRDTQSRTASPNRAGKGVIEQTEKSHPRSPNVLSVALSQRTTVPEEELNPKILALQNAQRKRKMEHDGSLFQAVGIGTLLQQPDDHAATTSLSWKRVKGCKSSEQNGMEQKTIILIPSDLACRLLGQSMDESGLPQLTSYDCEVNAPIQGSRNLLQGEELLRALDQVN
Heat shock factor protein 1 (Homo sapiens), sequence (Q00613 whole entry, looked up): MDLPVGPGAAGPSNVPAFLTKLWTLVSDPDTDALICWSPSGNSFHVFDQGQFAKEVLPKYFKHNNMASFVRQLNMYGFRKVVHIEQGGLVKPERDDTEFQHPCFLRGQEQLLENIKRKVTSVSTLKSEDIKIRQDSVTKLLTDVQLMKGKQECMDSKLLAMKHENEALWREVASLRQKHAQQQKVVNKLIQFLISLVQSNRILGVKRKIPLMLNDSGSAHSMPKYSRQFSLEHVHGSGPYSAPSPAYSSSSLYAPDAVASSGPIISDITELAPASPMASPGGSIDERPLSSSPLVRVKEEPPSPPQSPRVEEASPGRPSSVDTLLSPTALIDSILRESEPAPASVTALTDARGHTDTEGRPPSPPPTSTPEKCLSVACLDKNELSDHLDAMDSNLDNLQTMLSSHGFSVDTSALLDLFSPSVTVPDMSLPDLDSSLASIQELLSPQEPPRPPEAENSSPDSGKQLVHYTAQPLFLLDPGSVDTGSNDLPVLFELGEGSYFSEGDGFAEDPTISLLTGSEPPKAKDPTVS
Hepatocyte nuclear factor 3-beta (Homo sapiens), sequence (Q9Y261 whole entry, looked up): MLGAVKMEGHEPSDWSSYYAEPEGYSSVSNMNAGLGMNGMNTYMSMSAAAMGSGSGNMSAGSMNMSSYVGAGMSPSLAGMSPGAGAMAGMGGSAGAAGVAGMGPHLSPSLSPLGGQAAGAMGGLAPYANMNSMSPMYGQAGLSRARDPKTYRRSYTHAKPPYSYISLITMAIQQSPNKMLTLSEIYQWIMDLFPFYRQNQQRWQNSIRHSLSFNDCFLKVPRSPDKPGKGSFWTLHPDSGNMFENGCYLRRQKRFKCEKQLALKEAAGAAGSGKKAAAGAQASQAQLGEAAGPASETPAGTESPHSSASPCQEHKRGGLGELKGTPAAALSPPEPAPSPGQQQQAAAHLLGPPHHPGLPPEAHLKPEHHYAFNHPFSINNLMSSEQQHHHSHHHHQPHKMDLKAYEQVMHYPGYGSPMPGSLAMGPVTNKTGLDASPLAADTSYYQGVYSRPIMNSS
Hepatocyte nuclear factor 6 (Homo sapiens), sequence (Q9UBC0 whole entry, looked up, the tested form may be a part): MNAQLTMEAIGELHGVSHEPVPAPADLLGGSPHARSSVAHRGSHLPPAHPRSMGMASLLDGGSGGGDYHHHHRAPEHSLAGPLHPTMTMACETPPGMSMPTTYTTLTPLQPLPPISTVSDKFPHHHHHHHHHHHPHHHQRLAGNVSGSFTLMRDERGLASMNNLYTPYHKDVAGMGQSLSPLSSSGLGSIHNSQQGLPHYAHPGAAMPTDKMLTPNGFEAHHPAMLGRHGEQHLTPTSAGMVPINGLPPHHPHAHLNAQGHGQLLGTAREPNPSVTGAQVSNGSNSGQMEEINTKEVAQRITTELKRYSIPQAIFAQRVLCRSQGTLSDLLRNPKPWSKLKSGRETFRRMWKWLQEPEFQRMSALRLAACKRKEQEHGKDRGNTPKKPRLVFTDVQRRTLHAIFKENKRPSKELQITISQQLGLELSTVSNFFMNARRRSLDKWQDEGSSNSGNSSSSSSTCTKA

In the case of `CCOC(=O)c1ccccc1C(=C1C=C(Br)C(=O)C(Br)=C1)c1cc(Br)c(O)c(Br)c1`, the outcome in [1], in experiment [3], in [4], in experiment [5], in experiment [10] and in experiment [12] was inactive. In addition, the compound was called inactive in experiment [13] and in experiment [15]. The AC50 (in general, the concentration at which the activity in the assay is half-maximal) in experiment [2] is 33.4 µM (active); in [6] it was 43.6 µM (active); in experiment [7] it was 47.6 µM (active); in experiment [8], 37.7 µM (active); in experiment [9], 62.5 µM (active); in experiment [11], 28.8 µM (active). For the same compound, the AC50 is 35.8 µM (active) in [14], 20.6 µM (active) in experiment [16] and 26.2 µM (active) in experiment [17].
Turning to `CCC(=O)Oc1ccc(/C(CC)=C(\CC)c2ccc(OC(=O)CC)cc2)cc1`, the AC50 in [2] was 45.1 µM (active); in experiment [4], 0.0825 µM (active); in experiment [8], 51.5 µM (active); in experiment [11], 16.9 µM (active); in experiment [16] it was 29.1 µM (active); in [17], 30.6 µM (active). In addition, the compound was classed as inactive in experiment [3], in experiment [5], in experiment [6], in experiment [7], in [18] and in [10]. Further, the compound was called inactive in experiment [12] and in experiment [13].
Take `C=CC(=O)OCC(Br)CBr` (stereo not given): the call in experiment [1], in experiment [3], in [4], in experiment [5], in experiment [7] and in experiment [18] was inactive. Further, the outcome in [8], in [10], in [13], in [14] and in experiment [17] was inactive. In addition, the AC50 in [2] is 52.8 µM (active); in [6] it was 131 µM (active); in experiment [11], 100 µM (active); in [16], 155 µM (active).
Regarding `CCOc1nc(F)cc2nc(S(=O)(=O)Nc3c(Cl)cccc3C(=O)OC)nn12`, the outcome in experiment [2], in experiment [3], in experiment [4], in experiment [5], in experiment [6] and in experiment [7] was inactive. Moreover, the compound was classed as inactive in experiment [18], in [8], in experiment [9], in experiment [10], in [11] and in experiment [13]. Also, the compound was called inactive in [14], in experiment [15], in experiment [16], in experiment [17] and in experiment [19].
In the case of `Clc1nc2ccccc2s1`, the outcome in experiment [1], in experiment [2], in experiment [3], in experiment [4], in experiment [5] and in experiment [6] was inactive. The outcome in [7], in experiment [18], in experiment [8], in experiment [9], in experiment [10] and in [11] was inactive. Also, the compound was called inactive in experiment [12], in [13], in experiment [14], in experiment [16] and in experiment [17].
